Test results as given in ChEMBL document CHEMBL3433997, “St. Jude Leishmania screening dataset” (2016).

Legend:
Assay type in all cases: functional
[1] = biological target: Solute carrier family 2, facilitated glucose transporter member 1 (Homo sapiens) (UniProt P11166); assay: ST_JUDE_LEISH: Cytotoxicity at 2uM final concentration against transgenic Leishmania Mexicana promastigotes LmGLUT1 that are glucose transport deficient and complemented with the human glucose transporter GLUT1. Activity is measured by DNA content using SYBR green in vitro
[2] = biological target: Hexose transporter 1 (Plasmodium falciparum) (UniProt O97467); assay: ST_JUDE_LEISH: Cytotoxicity at 2uM final concentration against transgenic Leishmania Mexicana promastigotes LmPfHT that are glucose transport deficient and complemented with the Plasmodium falciparum hexose transporter. Activity is measured by DNA content using SYBR green in vitro
[3] = biological target: Glucose transporter (Leishmania mexicana) (UniProt O61059); assay: ST_JUDE_LEISH: Cytotoxicity at 2uM final concentration against transgenic Leishmania Mexicana promastigotes LmGT2 that are glucose transport deficient and complemented with the L. Mexicana glucose transporter 2. Activity is measured by DNA content using SYBR green in vitro

Chain of Solute carrier family 2, facilitated glucose transporter member 1 (Homo sapiens) (P11166 whole entry): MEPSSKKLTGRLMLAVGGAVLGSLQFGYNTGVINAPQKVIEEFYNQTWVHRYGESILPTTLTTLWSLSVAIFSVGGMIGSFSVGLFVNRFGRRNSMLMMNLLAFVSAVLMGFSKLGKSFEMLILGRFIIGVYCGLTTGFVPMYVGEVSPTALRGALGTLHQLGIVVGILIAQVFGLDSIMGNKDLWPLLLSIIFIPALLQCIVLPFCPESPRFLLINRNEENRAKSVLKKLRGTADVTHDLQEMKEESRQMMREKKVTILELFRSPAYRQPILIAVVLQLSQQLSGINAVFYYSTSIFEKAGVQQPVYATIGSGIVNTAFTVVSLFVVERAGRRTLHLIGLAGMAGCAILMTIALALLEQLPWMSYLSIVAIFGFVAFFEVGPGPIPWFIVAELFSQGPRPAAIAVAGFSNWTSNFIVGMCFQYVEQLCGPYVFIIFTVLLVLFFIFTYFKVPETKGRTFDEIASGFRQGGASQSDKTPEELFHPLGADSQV

| SMILES | inhibition [1] [%] | inhibition [2] [%] | inhibition [3] [%] |
| --- | --- | --- | --- |
| N#Cc1ccc(N2CCN(Cc3ccc(-c4cccc(-c5nc6ccccc6[nH]5)c4)cc3)CC2)nc1 | 2.3 | 1.43 | 0 |
| Cc1c(-c2cccc(C(C)(C)NC3CCN(Cc4ccccc4)CC3)c2)cnc(N)c1C | 2.58 | 0.02 | 2.38 |
| COc1ccc2nccc([C@@H](O)CN3CCC(NCc4cc5c(Cl)cc(Cl)cc5[nH]4)CC3)c2c1 | 6.83 | 5.77 | 1.13 |
| COc1cc(CNCCCCCCNCc2cc(OC)c3ccccc3c2OC)c(OC)c2ccccc12 | 8.25 | 11.8 | 13.6 |
| Cc1ccc(F)cc1-c1cc(N2CCCN(C(=O)c3ccc(Br)o3)CC2)ncn1 | 0.81 | 0.93 | -0.08 |
